Our source for the Potency, activity change, negative = inhibition and max response values is PubChem BioAssay (NCATS).

Each structure is given as a SMILES string. Records with an inconclusive call do not appear. Active and inactive are the calls of the source. Unless noted, the call rests on the fitted dose curve; in most records, active means well fitted curve in the direction sought with a large enough effect; inconclusive means small, poorly fitted or top-dose-only effect, or another doubt; inactive means no such curve, though single readings can be large; an effect the other way counts as inactive or inconclusive.

Test [1] deals with Cytochrome P450 3A4 (Homo sapiens) (UniProt P08684). As to the kind of experiment: qHTS Assay for Inhibitors and Substrates of Cytochrome P450 3A4 (AID 884). Further: nearly all actives have a fitted effect of over 50% in size. Further: potency means the concentration at half of the fitted maximal effect. On activity change, negative = inhibition: on the % scale 0 is the no-effect control and ±100 the full control effect. In a few lines: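 20 nM human CYP3A4 with 25 uM Luciferin-PPXE (at KM) in 200 mM KPO4, preincubated 10 min with compound; NADPH regeneration started a 60 min RT reaction. Luciferin detected by luminescence, normalized to 57 uM ketoconazole as full inhibition.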

For test [2] the target is unchanged. As to the kind of experiment: qHTS Assay for Activators of Cytochrome P450 3A4 (AID 885). Further: nearly all actives have a fitted effect of over 65% in size. Put shortly: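 Steps: enzyme/substrate mix dispensed; compound added, 10 min RT; NADPH regeneration solution added, 60 min RT; luciferin detection buffer stops reaction; 20 min later luminescence measured.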
A general note: In qHTS, concentration-response curves come from the screen itself.

The nature of test [3]: Confirmation and Secondary Assay for Modulators of Hemoglobin Beta Chain Splicing at IVS2 654 locus (AID 910).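 Further: per-well total GFP intensity by laser scanning cytometry after 2-day treatment; % of control where 0% means no effect.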 In a few lines:
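HeLa cells stably carrying EGFP interrupted by mutant beta-globin IVS2-654 intron (CMV-driven) were treated with compound for 2 days at 37C; corrected splicing was scored as total peak GFP intensity per well (488 nm excitation, 500-520 nm emission).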

Test [4] is described as follows: Confirmation and Secondary Assay for Modulators of Hemoglobin Beta Chain Splicing at IVS2 705 locus (AID 930).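 Further: HeLa cells stably expressing the EGFP-705 splicing reporter; GFP fluorescence per well restored by corrected splicing of the IVS2-705 intron in EGFP; % of control where 0% means no effect.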 In a few lines:
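Per-well GFP, captured at 1 x 8 µm resolution with 488 nm excitation, served as the read-out for HeLa EGFP-705 cells incubated 2 days with test compound versus DMSO.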

Test [5] is described as follows: qHTS Assay for Lipid Storage Modulators (AID 1519; calls by dose curve; on activity change, negative = inhibition: on the % scale 0 is the no-effect control and ±100 the full control effect). The following applies: Drosophila S3 cells, BODIPY lipid droplet/cell ratio, laser cytometry, cells loaded with oleic acid; for activity change, negative = inhibition: at 57.5 µM (top of the series). Put shortly: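 Cells seeded at 5,000 per well were treated with compounds over a concentration series and loaded with oleic acid (400 uM, as added). Lipid droplet fluorescence (488 nm excitation, 500-530 nm channel) was read by laser-scanning cytometry and normalized to 20 uM Triacsin C.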

[6] abbreviates: measured here: cell count channel max response.
Setting [7] is: measured here: lipid channel max response.

Sequence of Cytochrome P450 3A4 (Homo sapiens) (P08684 whole entry, looked up): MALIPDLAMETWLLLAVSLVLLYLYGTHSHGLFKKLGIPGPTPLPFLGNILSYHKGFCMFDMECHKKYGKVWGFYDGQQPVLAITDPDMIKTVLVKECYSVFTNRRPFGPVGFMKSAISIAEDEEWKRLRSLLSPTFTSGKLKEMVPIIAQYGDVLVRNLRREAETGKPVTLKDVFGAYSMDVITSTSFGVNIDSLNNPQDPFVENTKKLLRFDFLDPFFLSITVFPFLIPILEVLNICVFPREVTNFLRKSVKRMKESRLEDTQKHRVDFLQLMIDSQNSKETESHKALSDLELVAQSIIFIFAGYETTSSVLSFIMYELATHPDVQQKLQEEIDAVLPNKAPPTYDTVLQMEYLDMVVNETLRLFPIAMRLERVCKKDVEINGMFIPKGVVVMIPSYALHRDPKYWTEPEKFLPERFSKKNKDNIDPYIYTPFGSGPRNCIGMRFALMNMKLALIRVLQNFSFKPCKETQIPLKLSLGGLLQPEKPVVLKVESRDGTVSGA

As for `COc1ccc(CC(=O)c2ccc(O)cc2O)cc1`, the Potency in test [1] was 12.6 µM (active). Moreover, the Potency result in test [2], in test [3] and in test [4] was “inactive” throughout. Also, the activity change, negative = inhibition in test [5] is 4.14% (inactive). Besides, the max response in test [5] (setting [6]) is -22.7%; in test [5] (setting [7]), -16.5%.
With `COC(=O)CC1C(C)(C)C(O)C2CC3=C4CC(O)OC(c5ccoc5)[C@]4(C)CCC3[C@@]1(C)C2=O` (some centres not stated), in test [1], the Potency is 3.16 µM (active). The Potency entry in test [2], in test [3] and in test [4] was “inactive” each time. Further, the activity change, negative = inhibition in test [5] was -6.39% (inactive). Moreover, the results for the max response in test [5] (setting [6]) and in test [5] (setting [7]) were 8.85% and 5.28%, respectively.
With `CC(C)=CC1C(CO)C1(C)C` (configuration not stated), the Potency result in test [1], in test [3] and in test [4] was “inactive” in each case. In addition, in test [5], the activity change, negative = inhibition was 4.52% (inactive). Further, the max response in test [5] (setting [6]) stood at 11.9%; in test [5] (setting [7]), 18.1%.
Take `CCC(C)C(=O)OC1C2CC3=C4CC(=O)OC(c5ccoc5)[C@]4(C)CCC3[C@@](C)(C2=O)C(CC(=O)OC)C1(C)C` (some centres not stated): in test [1], the Potency was 6.31 µM (active). The Potency result in test [2] and in test [4] was “inactive” throughout. Further, the activity change, negative = inhibition in test [5] is -2.94% (inactive). Moreover, the max response in test [5] (setting [6]) is -4.4%; in test [5] (setting [7]), -5.82%.
For `COc1ccc2c(c1)OC1(O)COc3cc(OC)c(OC)cc3C1=C2` (configuration not stated), the Potency in test [1] was 7.94 µM (active). Moreover, the Potency result in test [3] and in test [4] was “inactive” throughout. Further, the activity change, negative = inhibition in test [5] is 0.865% (inactive). Also, the max response in test [5] (setting [6]) is -18.4%; in test [5] (setting [7]), -15.5%.
`COc1ccc(C(C)C(=O)c2ccc(O)cc2O)cc1` (configuration not stated): the Potency in test [1] is 3.98 µM (active). Moreover, the Potency entry in test [2], in test [3] and in test [4] was “inactive” throughout. For the same molecule, the activity change, negative = inhibition in test [5] is 0.578% (inactive). In addition, the max response was -18.6% in test [5] (setting [6]) and -16.9% in test [5] (setting [7]).
As to `C=C1CCC(OC(C)=O)/C(C)=C/CC2[C@H]1CC2(C)C` (some centres not stated), the Potency in test [1] is 31.6 µM (active). In addition, the Potency result in test [2], in test [3] and in test [4] was “inactive” each time. In addition, the activity change, negative = inhibition in test [5] is 1.96% (inactive). For the same molecule, the max response in test [5] (setting [6]) worked out at 2.53%; in test [5] (setting [7]) it was 5.33%.
Turning to `CCOc1cccc(C(=O)c2ccc(O)c(O)c2O)c1`, the Potency result in test [1], in test [3] and in test [4] was “inactive” in each case. In addition, the activity change, negative = inhibition in test [5] is 3.56% (inactive). The max response in test [5] (setting [6]) is 9.44%; in test [5] (setting [7]), -1.04%.
In the case of `CCC(=O)OC1C2CC3=C4CC(=O)OC(c5ccoc5)[C@]4(C)CCC3[C@@](C)(C2=O)C(CC(=O)OC)C1(C)C` (some centres not stated), the Potency result in test [1], in test [3] and in test [4] was “inactive” in each case. Also, in test [5], the activity change, negative = inhibition is -15.8% (inactive). Moreover, the max response is -7.4% in test [5] (setting [6]) and -17% in test [5] (setting [7]).
As for `CC(CC(O)C1OC1(C)C)C1CCC2(C)C3=CCC4C(C)(C)C(=O)CCC4(C)C3CC[C@@]12C` (some centres not stated), the Potency result in test [1], in test [3] and in test [4] was “inactive” throughout. Moreover, the activity change, negative = inhibition in test [5] was 3.08% (inactive). For the same molecule, the max response came out at 2.59% in test [5] (setting [6]) and 11% in test [5] (setting [7]).
With `CCCCCCCC/C=C/CCCCCCCCOP(=O)([O-])OCC[N+](C)(C)C`, the Potency result in test [1], in test [3] and in test [4] was “inactive” in each case. The activity change, negative = inhibition in test [5] is 12.8% (inactive). In addition, the max response in test [5] (setting [6]) is 12.4%; in test [5] (setting [7]), 28.9%.
`CC(C)CCCC(C)C1CCC2C3CC=C4CC(=O)CC[C@@]4(C)C3CC[C@@]12C` (some centres not stated): the Potency entry in test [1], in test [3] and in test [4] was “inactive” each time. Also, the activity change, negative = inhibition in test [5] is 3.79% (inactive). Moreover, the max response in test [5] (setting [6]) was determined as 3.76%; in test [5] (setting [7]), 6.47%.
In the case of `CC(=O)O[C@@]1(C(C)=O)CCC2C3C=C(Cl)C4=CC(=O)CC[C@]4(C)C3CC[C@]21C` (some centres not stated), the Potency result in test [1], in test [3] and in test [4] was “inactive” each time. In addition, the activity change, negative = inhibition in test [5] is -2.19% (inactive). In addition, the max response in test [5] (setting [6]) is -10.2%; in test [5] (setting [7]), -9.83%.
Regarding `CC1=C(C(=O)O)N2C(=O)C(NC(=O)C(N)C3=CCC=CC3)C2SC1` (configuration not stated), the Potency entry in test [1], in test [3] and in test [4] was “inactive” throughout. Besides, the activity change, negative = inhibition in test [5] is 10.8% (inactive). The max response turned out to be 14% in test [5] (setting [6]) and 29.2% in test [5] (setting [7]).
With `CC1=C(/C=C/C(C)=C/C=C/C(C)=C/C=C/C=C(C)/C=C/C=C(C)/C=C/C(=O)[C@]2(C)CC(O)CC2(C)C)C(C)(C)CC(O)C1` (some centres not stated), the Potency result in test [1], in test [3] and in test [4] was “inactive” each time. For the same molecule, in test [5], the activity change, negative = inhibition was 7.14% (inactive). In addition, the max response was 11.8% in test [5] (setting [6]) and 22.4% in test [5] (setting [7]).
On to `COc1cc(O)c(C(=O)c2ccccc2)cc1O`, for which the Potency entry in test [2], in test [3] and in test [4] was “inactive” throughout. Besides, the activity change, negative = inhibition in test [5] is 2.59% (inactive). Moreover, the max response in test [5] (setting [6]) came out at 7.29%; in test [5] (setting [7]), 11.7%.
For `O=c1[nH]c(=O)n(C2CC(O)C(CO)O2)cc1F` (configuration not stated), the Potency entry in test [1], in test [3] and in test [4] was “inactive” in each case. The activity change, negative = inhibition in test [5] was 3.4% (inactive). In addition, the figures for the max response in test [5] (setting [6]) and in test [5] (setting [7]) were 3.49% and 8.27%, respectively.
On to `C=C[C@](C)(O)CCC1C(=C)CC(O)C2C(C)(C)CCCC12C` (some centres not stated), for which, in test [1], the Potency is 1.58 µM (active). In addition, the Potency entry in test [3] and in test [4] was “inactive” in each case. Also, the activity change, negative = inhibition in test [5] is 10.1% (inactive). In addition, the figures for the max response in test [5] (setting [6]) and in test [5] (setting [7]) were 7.01% and 14.1%, respectively.
